In the library only some 3.2% were active in any assay of this set; here they are far more common.
S16 F2sN tox: toxic to S16 Pmp22-F2sN Schwann cells; S16 Pmp22-F2sN Schwann cells viability, CellTiter-Glo, 24 h; Potency, µM (doses to about 57.5 µM), without a hit: top-dose activity change, negative = cytotoxicity, hits mostly cytotoxic; 43,000 tested, 0.48% active; note: nearly all actives have a fitted effect of over 65% in size
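Rat S16 Schwann reporter line, 24 h treatment with library compounds delivered at 23 nL per well. Cell viability by CellTiter-Glo luminescence.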
mTORC1 inh: inhibitors of mTORC1 signaling in Tsc2-/- p53-/- MEF cells | 44,000 tested, 0.78% active | Tsc2-/- p53-/- MEF, phospho-rpS6 immunofluorescence/PI, 24 h | Potency, µM (doses to about 38.3 µM), for the others: top-dose activity change, negative = inhibition, actives largely listed as inhibitors;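 note: plate controls were DMSO for no effect and rapamycin for full effect; nearly all actives have a fitted effect of over 50% in size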
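Read-out: phospho-S6 Alexa-488 intensity over PI intensity per well, scored as % active cells using thresholds from rapamycin (7.5 nM) and DMSO controls. Tsc2-/-, p53-/- MEFs exposed to compound for 24 h; PI cell count recorded as viability.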
PMP22 txn prim: modulates PMP22 transcription in S16 Schwann cells; 43,000 tested, 2% active; S16 Pmp22-F2sN Schwann cells (luciferase reporters placed in the Pmp22 gene), FLuc/NLuc coincidence luminescence, 24 h; Potency, µM (top dose mostly 57.5 µM), inactives show top-dose activity change, negative = inhibition, actives largely listed as inhibitors; active = clear falling dose curves in both reporters; inconclusive = both reporters move, but less clearly or upward; inactive = either reporter flat; the % is the NLuc reporter signal
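Schwann cells carrying the coincidence reporter were exposed to library compounds for 24 h at 37C, then lysed and read for FLuc and, after quenching, NLuc luminescence on a CCD imager.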
p53null 32C kill: selectivity test: cytotoxicity in p53 null cells, permissive temperature. Potency, µM (top dose mostly 46.1 µM), without a hit: top-dose activity change, negative = cytotoxicity, actives largely listed as cytotoxic. 55,000 tested, 0.62% active. H1299-neo p53 null cells, ATP luminescence, 24 h, 32C;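 note: 0% = DMSO only and -100% = full killing by 100 µM tamoxifen; nearly all actives have a fitted effect of over 55% in size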
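H1299-neo, 600 cells/well; overnight 37C; cpd up to 46 uM, 24 h at 32C; ATPlite luminescence after 20 min RT; normalized to DMSO (0%) and tamoxifen 100 uM (100% kill); Hill-fit AC50.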
p53null 39C kill: selectivity test: cytotoxicity in p53 null cells, nonpermissive temperature | H1299 p53-null (neo) cells, 39C, ATPlite viability, 24 h | Potency, µM (top dose mostly 46.1 µM), for the others: at the top dose activity, negative = cell killing, most hits filed as cytotoxic | 55,000 tested, 0.97% active;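 note: 0% = DMSO only and -100% = full killing by 100 µM tamoxifen; nearly all actives have a fitted effect of over 50% in size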
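ATP-luminescence viability readout (ATPlite, 20 min RT) after 24 hr compound treatment at 39C of H1299-neo or H1299-p53A138V cells; titration up to 46 uM; normalized to DMSO and 100 uM tamoxifen; Hill-fit AC50.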
An asterisk follows results filed as active; u = inconclusive; x = no result shown; [ ] = remark or other dose. Unless noted, calls come from the whole dose curve; as a rule, active = well fitted curve in the direction sought with a large enough effect; inconclusive = small, poorly fitted or top-dose-only effect, or another doubt; inactive = no such curve, though single readings can be large; an effect the other way counts as inactive or inconclusive. Unless noted, % is set by controls: 0 for no effect and ±100 for the full control effect; potency is the fitted concentration of half-maximal effect.

SMILES	S16 F2sN tox	mTORC1 inh	PMP22 txn prim	p53null 32C kill	p53null 39C kill
O=C1CC(c2ccccc2)Cc2[nH]c(=O)c(-c3nc(-c4cccc(Cl)c4)cs3)cc21 (configuration not stated)	u	11.7µM*	-20.7%	22.1%	-15.6%
CCN(CC)CCOC(=O)c1ccc(NC(=O)c2nn(-c3ccc(C)cc3)c(=O)c3c2c2ccccc2n3C)cc1	4.47µM*	0.927µM*	5.15µM*	6.31µM*	3.98µM*
CC(C)NC(=O)C1CCC(Cn2c(=O)c3sccc3n(CC(=O)Nc3ccccc3)c2=O)CC1 (configuration not stated)	25.1µM*	1.4%	u	-0.4%	1.3%
CC(C)NC(=O)c1cc2c(s1)CCCC2	x	x	x	u	10µM*
CC(=O)N1c2ccc(S(=O)(=O)NCC3CCC(C(=O)Nc4ccc(C)c(C)c4)CC3)cc2CC1C (configuration not stated)	-24.6%	-21.0%	u	5.3%	-18.0%
Cc1ccsc1CCN1C(=O)N(c2ccccc2)C(=O)C1CC(=O)Nc1ccc(Cl)cc1 (configuration not stated)	31.6µM*	-5.3%	u	-0.3%	16.2%
CCOC(=O)C(CC)n1nc(C)c2c(C)n(-c3ccc(C)cc3)nc2c1=O (configuration not stated)	-13.9%	-1.4%	-45.3%	2.0%	-9.8%
COc1ccc(Nc2nc(Nc3ccc(OC)cc3OC)nc(N3CCOCC3)n2)c(OC)c1	-27.1%	1.47µM*	-14.4%	-0.2%	3.8%
CCOc1ccc(/C=C/C(=O)Nc2sc3c(c2C(=O)OC)C(C(=O)OC)CC3)cc1 (configuration not stated)	-10.0%	8.3%	u	7.3%	16.7%
O=S(=O)(Nc1cccc(-c2ccc(N3CCCCC3)nn2)c1)c1cccs1	x	0.8%	x	15.8µM*	10µM*
Fc1ccc(-c2csc(=Nc3cccc(C(F)(F)F)c3)n2Cc2ccc3c(c2)OCO3)cc1	-2.1%	u	u	3.0%[9.22 µM]	16.9%
COc1ccc(C(=O)Nc2ccc3nc(SCC(=O)N4CCc5ccccc54)sc3c2)cc1	21.4%	0.0%	-25.8%	-25.3%	5.4%
CCCN1CCN(c2ncnc3sc(C(=O)Nc4ccc(OC(F)(F)F)cc4)c(C)c23)CC1	u	16.5µM*	u	9.4%	-17.3%
CCOc1ccc(CN2C(=O)c3ccccc3Sc3ccc(C(=O)NCc4ccco4)cc32)cc1	-1.8%	0.5%	-1.6%	45.7%	6.1%
Cc1ccccc1NC(=O)Cn1c(=O)n(CCCCCC(=O)NCc2ccccc2Cl)c(=O)c2sccc21	7.7%	-15.2%	u	-14.2%	-13.7%
Cc1c(C(=O)OCCOc2ccccc2)[nH]c2c1C(=O)CC(c1ccccc1Cl)C2 (configuration not stated)	u	1.31µM*	5.32µM*	11.5%	u
COc1cccc(-c2nnc(-c3ccc(C)o3)o2)c1	x	x	x	12.6µM*	12.6µM*
COCCNC(=O)CSc1nnc(NC(=O)Nc2ccc(C)cc2)s1	6.3%	0.2%	4.4%	12.6µM*	2.8%
CC(C)(C)c1ccc(OCC(=O)Nc2ccc(S(=O)(=O)Nc3ncccn3)cc2)cc1	0.7%	-0.6%	0.0%	-3.9%	-10.9%
Fc1ccc(-c2noc3ncnc(NCCc4ccccc4)c23)cc1	-3.8%	-4.4%	u	-15.4%	-19.5%
Cc1c(Cl)ccc2sc(NC(=O)c3ccc(S(=O)(=O)N4CCCc5ccccc54)cc3)nc12	11.8%	14.7µM*	-17.1%	16.5%	-9.5%
COc1cc(C(=O)n2nc(C)c(Sc3ccc(Cl)cc3)c2C)cc(OC)c1OC	13.4%	10.4µM*	-4.3%	7.3%	u
CC(C)c1nnc(NC(=O)c2nc(SCc3ccc(F)cc3)ncc2Cl)s1	8.0%	-3.1%	-4.4%	-12.4%	-13.2%
CCc1cccc(NC(=O)c2ccc3c(=O)n4nc(Nc5ccccc5OC)sc4nc3c2)c1	u	-8.8%	4.47µM*	-4.7%	u
CCOc1ccc(C(=O)NCC(c2ccc(Cl)cc2)N2CCCCC2)cc1 (configuration not stated)	7.8%	-2.5%	-1.7%	-6.6%	u
SMILES	S16 F2sN tox	mTORC1 inh	PMP22 txn prim	p53null 32C kill	p53null 39C kill
CC(C)(C)OC(=O)N1CCC(c2c(C(=O)NCCN3CCC(Cc4ccccc4)CC3)cnn2-c2cccc(Cl)c2)CC1	25.1µM*	14.7µM*	u	3.5%	-122.0%
COC(=O)c1ccccc1NS(=O)(=O)c1cc2c(cc1C)N(C)CCO2	11.7%	-16.1%	3.3%	-5.5%	9.2%
COc1ccc(CNC(=O)c2nc(SCc3ccc(C)cc3)ncc2Cl)cc1	-2.2%	-1.9%	u	-9.9%	-16.0%
COc1ccccc1NC(=O)C1CCC(CNS(=O)(=O)c2ccc3c(c2)CC(C)N3C(C)=O)CC1 (configuration not stated)	u	u	18.9µM*	10.5%	-6.7%
Fc1ccc(-c2nnc(-c3ccc(Cl)cc3Cl)o2)cc1	x	x	x	6.31µM*	11.2µM*
Cc1cccc(CS(=O)(=O)c2ncc(Cl)c(C(=O)Nc3nnc(C(C)C)s3)n2)c1	u	16.5µM*	9.58µM*	39.3%	12.6µM*
CCOC(=O)c1ccc2c(c1)N(CC(=O)Nc1ccc(C)cc1C)C(=O)c1ccccc1S2	1.4%	2.9%	-15.2%	5.3%	-14.1%
CCn1c(C(=O)NCc2ccc(OC)cc2)cc2sc(Cl)cc21	18.7%	-6.1%	3.8%	u	14.2%
Cc1ccc2sc(-c3ccc(N)cc3)nc2c1	-2.2%	-11.4%	-25.9%	2µM*	1.58µM*
Cc1ccc(C)c(NC(=O)Cn2nnc(C(=O)NCc3ccco3)c2N)c1	u	-20.4%	10.1µM*	21.3%	-3.9%
CCOC(=O)c1cccc(NC(=O)c2cc3cc4cc(OC)ccc4nc3s2)c1	8.8%	-0.5%	u	-4.3%	7.3%
Cc1nn(C(C)C(=O)NC2CCC(C)CC2)c(=O)c2c1sc1ccccc12 (configuration not stated)	6.9%	2.07µM*	u	u	20µM*
O=S(=O)(c1ccc(Cl)cc1)c1nnn2c1nc(NCc1ccccc1)c1sccc12	21.8%	-10.7%	u	-8.1%	u
COc1cccc2sc(NC(=O)c3ccc4c(c3)OCCO4)nc12	2.8%	10.0%	u	7.94µM*	7.94µM*
Cc1ccc2scc(N3CCCCC3)c(=O)c2c1	-0.6%	-0.5%	-18.7%	10µM*	12.6µM*
CCc1cc(=O)[nH]c(SCc2nc(-c3cccc(Cl)c3)no2)n1	-5.2%	-2.0%	-16.7%	4.5%	-11.5%
O=C(CC1C(=O)N(c2ccccc2)C(=O)N1CCc1cccs1)Nc1ccc(Cl)cc1 (configuration not stated)	u	2.1%	-15.4%	0.8%	17.4%
COc1cc(NC(=O)CSc2nc(-c3ccc(C(C)C)cc3)no2)cc(OC)c1	-0.7%	-14.5%	9.05µM*	-29.7%	-20.5%
CCOc1ccccc1NC(=O)C(NS(=O)(=O)c1ccc2c(c1)CCC(=O)N2)c1ccccc1 (configuration not stated)	10.0%	-0.8%	-10.8%	-0.3%	-11.4%
O=C(Nc1ccccc1F)c1ccc2c(Cl)c3c(nc2c1)CCC3	-0.2%	-0.2%	u	1.26µM*	1.58µM*

Compound activity as filed in PubChem BioAssay.
